Measurements taken from PubChem BioAssay (NCATS).
Inconclusive results are not listed. Entries that show only a call come without a potency. Activity calls are given as the source filed them. Unless noted, calls follow the shape of the dose curve; as a rule, active = well fitted curve in the direction sought with a large enough effect; inconclusive = small, poorly fitted or top-dose-only effect, or another doubt; inactive = no such curve, though single readings can be large; an effect the other way counts as inactive or inconclusive.

Columns and labels:
[1] = Validation screen for small molecules that induce DNA re-replication in MCF 10A normal breast cells (AID 463097); also: nearly all actives have a fitted effect of over 60% in size; also: potency is read from the fitted curve at half-maximal effect
Method in brief: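 250 MCF 10A cells/well; compound pin-transferred; 48 hr, 37 C, 5% CO2; Hoechst 40 min; imaged 405/500-530 nm. Hits = more high-intensity nuclei.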

[2] = molecular target: Ubiquitin carboxyl-terminal hydrolase 2 (Homo sapiens) (UniProt O75604); experiment: qHTS Validation Assay for Inhibitors of Ubiquitin-specific Protease USP2a Using CHOP2 as the Reporter (AID 463106)
Ubiquitin carboxyl-terminal hydrolase 2 (Homo sapiens), sequence (O75604 whole entry, looked up): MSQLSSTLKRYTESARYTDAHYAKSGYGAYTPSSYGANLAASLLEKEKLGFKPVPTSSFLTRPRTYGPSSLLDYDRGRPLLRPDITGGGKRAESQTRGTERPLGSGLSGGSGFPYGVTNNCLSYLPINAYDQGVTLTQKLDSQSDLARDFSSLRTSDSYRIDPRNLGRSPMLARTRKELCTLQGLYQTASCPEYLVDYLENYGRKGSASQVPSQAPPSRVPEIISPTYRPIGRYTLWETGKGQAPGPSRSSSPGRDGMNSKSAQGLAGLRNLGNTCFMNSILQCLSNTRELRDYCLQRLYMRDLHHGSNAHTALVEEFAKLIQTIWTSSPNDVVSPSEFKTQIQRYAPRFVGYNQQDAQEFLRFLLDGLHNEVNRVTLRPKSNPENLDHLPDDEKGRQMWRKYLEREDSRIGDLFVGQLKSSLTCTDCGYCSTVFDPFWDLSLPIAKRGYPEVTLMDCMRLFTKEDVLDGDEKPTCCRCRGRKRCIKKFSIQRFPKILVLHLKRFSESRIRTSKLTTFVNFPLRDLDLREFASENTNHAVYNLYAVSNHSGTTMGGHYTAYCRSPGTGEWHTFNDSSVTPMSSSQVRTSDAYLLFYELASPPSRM
Method in brief: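 Fluorescence read-out at Ex 485nm/Em 531nm after 60min RT, following addition of 25nM Ub-CHOP2 plus 25nM reporter substrate to USP2 core (10nM) pretreated 30min with compound. Data normalized to NEM full inhibition; concentration-response curves fitted.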

[3] = molecular target: DNA polymerase III PolC-type (Bacillus subtilis (strain 168)) (UniProt P13267); experiment: qHTS Validation Assay for the Inhibitors of DNA Replication in Gram-Positive Bacteria (AID 485295);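 also: reconstituted holoenzyme with PolC plus beta clamp SSB and primase; PicoGreen fluorescence of double-stranded DNA made on primed circular M13 template; series mostly up to about 57 µM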
Method in brief: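 PicoGreen fluorescence (ex 480–485/em 535–540 nm) reports dsDNA synthesized on ssM13Gori template with dNTPs/NTPs. Enzyme: holoenzyme rebuilt from purified PolC, beta subunit, SSB and primase. Compound preincubated before substrate addition; RT throughout.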

[4] = molecular target: Tumor susceptibility gene 101 protein (Homo sapiens) (UniProt Q99816); experiment: qHTS Validation Assay for Iinhibitors of HIV-1 Budding by Blocking the Interaction of PTAP/TSG101 (AID 485342; calls by dose curve)
Tumor susceptibility gene 101 protein (Homo sapiens), sequence (Q99816 whole entry, looked up, the tested form may be a part): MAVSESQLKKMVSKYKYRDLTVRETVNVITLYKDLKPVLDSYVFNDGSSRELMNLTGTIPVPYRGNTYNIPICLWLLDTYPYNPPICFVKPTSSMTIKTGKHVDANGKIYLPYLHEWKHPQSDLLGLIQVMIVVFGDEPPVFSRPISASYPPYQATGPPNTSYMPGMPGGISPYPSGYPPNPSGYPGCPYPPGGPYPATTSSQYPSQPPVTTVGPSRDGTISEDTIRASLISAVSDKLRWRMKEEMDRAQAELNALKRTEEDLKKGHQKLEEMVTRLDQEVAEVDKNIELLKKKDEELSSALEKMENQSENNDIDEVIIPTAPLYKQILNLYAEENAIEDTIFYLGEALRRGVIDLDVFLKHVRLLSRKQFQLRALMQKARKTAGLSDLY
Method in brief: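 FP read-out: FITC-PTAP peptide, 50 nM final, binding Tsg101 binding domain, 10 uM final; 20 min r.t.; 10 mM HEPES pH 7.5, 0.15 M NaCl, 0.01% Tween 20, 3 mM EDTA, 0.1 mM TCEP.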

[5] = qHTS Validation Assay to Find Inhibitors of Chronic Active B-Cell Receptor Signaling (AID 485345; active = well fitted curve in the direction sought with a large enough effect in the main read-out, with a control signal flat, not every such curve was filed as active)
Method in brief: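 TMD8 ABC-DLBCL cells stably carrying doxycycline-inducible IkappaBalpha–green luciferase fusion plus unfused red luciferase; compounds 46 uM to 3 nM, 4 h at 37C with doxycycline. Corrected green/red luminescence ratio normalized to 10 uM MG-132 and basal cell wells; curves fitted.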

[6] = molecular target: Beta-2 adrenergic receptor (Homo sapiens) (UniProt P07550); experiment: qHTS validation assay of beta-arrestin-biased ligands of beta2-adrenergic receptor (AID 485366)
Beta-2 adrenergic receptor (Homo sapiens), sequence (P07550 whole entry, looked up): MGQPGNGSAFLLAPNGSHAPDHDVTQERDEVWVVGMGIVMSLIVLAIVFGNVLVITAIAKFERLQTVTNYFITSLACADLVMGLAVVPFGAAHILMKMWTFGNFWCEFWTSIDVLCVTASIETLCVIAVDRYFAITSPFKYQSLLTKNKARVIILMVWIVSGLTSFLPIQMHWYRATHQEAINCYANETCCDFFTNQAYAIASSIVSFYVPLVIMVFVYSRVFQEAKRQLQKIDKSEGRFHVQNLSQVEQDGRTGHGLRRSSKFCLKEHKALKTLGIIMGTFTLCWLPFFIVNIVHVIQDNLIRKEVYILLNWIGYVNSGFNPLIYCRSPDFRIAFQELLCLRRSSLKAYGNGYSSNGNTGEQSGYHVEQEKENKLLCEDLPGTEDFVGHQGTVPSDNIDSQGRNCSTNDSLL
Method in brief: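 Compound series up to 46 microM applied to beta2-AR/beta-arrestin Tango cells, 18 hr, 37 degrees C, 5% CO2. Read-out: tTA-driven luciferase luminescence, converted to %Activity; concentration-response curves assigned curve classes.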

[7] = molecular target: ATP-dependent 6-phosphofructokinase (Trypanosoma brucei brucei) (UniProt O15648); experiment: qHTS Validation Assay to Find Inhibitors of T. brucei phosphofructokinase (AID 485368); conditions: outcome: dose series up to 57.5 µM
ATP-dependent 6-phosphofructokinase (Trypanosoma brucei brucei), sequence (O15648 whole entry, looked up): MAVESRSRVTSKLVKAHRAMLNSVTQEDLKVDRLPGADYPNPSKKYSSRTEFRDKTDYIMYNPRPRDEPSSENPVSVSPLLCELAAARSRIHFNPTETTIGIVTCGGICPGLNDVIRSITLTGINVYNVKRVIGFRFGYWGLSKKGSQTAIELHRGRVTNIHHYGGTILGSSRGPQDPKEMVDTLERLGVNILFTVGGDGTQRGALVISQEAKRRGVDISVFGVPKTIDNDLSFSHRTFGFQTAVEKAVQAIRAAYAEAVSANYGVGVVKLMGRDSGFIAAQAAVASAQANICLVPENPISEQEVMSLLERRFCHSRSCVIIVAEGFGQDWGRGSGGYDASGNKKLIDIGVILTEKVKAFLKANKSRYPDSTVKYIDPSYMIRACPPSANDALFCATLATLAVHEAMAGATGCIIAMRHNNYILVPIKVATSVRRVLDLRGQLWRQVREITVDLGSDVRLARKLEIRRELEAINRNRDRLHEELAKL
Method in brief: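 qHTS format, up to 57 uM. PFK 1.25 nM; F6P 0.5 mM; ATP 0.1 mM; 5 mM MgCl2, 0.01% Tween20, 0.1% BSA; 0.1 M TEA pH 8.0; 45 min RT; ADP-Glo readout; no-enzyme control = full inhibition.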

[8] = Quantitative high throughput screen for delayed death inhibitors of the malarial parasite plastid, 96 hour incubation (AID 488745);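 also: luciferase-expressing P. falciparum in erythrocytes at 2% hematocrit and 0.1% parasitemia; series mostly up to about 29 µM; nearly all actives have a fitted effect of over 70% in size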
Method in brief: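 Luciferase-expressing P. falciparum, infected RBCs 2% Hct/0.1% parasitemia (final); 96 h cpd exposure, 37 C, 5% CO2; RPMI 1640 + 0.5% Albumax, bicarbonate, gentamycin. Readout: luminescence loss = growth inhibition.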

[9] = Quantitative high throughput screen for delayed death inhibitors of the malarial parasite plastid, 48 hour incubation (AID 488752); also: nearly all actives have a fitted effect of over 65% in size; also: potency is read from the fitted curve at half-maximal effect
Method in brief: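 Luciferase-expressing P. falciparum in RBCs, 2% Hct, 0.1% parasitemia final; RPMI 1640 + 0.5% Albumax; 48 h, 37 C, 5% CO2; luminescence readout, signal drop = growth inhibition.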

[10] = molecular target: Thioredoxin reductase 1, cytoplasmic (Rattus norvegicus) (UniProt O89049); experiment: qHTS Assay for Substrates of Mammalian Selenoprotein Thioredoxin Reductase 1 (TrxR1) (AID 488772);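 also: series mostly up to about 57 µM; a drop in NADPH fluorescence below the no-compound background marks a TrxR1 substrate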
Thioredoxin reductase 1, cytoplasmic (Rattus norvegicus), sequence (O89049 whole entry, looked up): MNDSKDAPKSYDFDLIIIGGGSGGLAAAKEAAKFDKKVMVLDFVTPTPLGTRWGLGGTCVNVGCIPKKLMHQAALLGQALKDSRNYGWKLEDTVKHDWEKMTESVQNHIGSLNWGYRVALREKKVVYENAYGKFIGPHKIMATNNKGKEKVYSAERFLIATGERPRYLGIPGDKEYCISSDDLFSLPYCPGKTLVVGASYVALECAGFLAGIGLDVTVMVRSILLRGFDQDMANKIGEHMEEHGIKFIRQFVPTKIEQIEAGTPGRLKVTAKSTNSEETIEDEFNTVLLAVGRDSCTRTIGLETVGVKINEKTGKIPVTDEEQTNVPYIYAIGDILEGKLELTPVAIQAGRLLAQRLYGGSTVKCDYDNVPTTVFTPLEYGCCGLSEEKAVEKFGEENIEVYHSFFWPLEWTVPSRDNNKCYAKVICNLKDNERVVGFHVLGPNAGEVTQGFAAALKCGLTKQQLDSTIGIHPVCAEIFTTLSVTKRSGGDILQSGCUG
Method in brief: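 In this dual-purpose format, potential substrates are identified from the first fluorescence read after selenite addition, not from the 8-minute delta. Rat enzyme is preincubated with NADPH and then with compound at ~22 deg C.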

[11] = molecular target: Flap endonuclease 1 (Homo sapiens) (UniProt P39748); experiment: qHTS Validation Assay for the Inhibitors of Human Flap endonuclease 1 (FEN1) (AID 488816)
Flap endonuclease 1 (Homo sapiens), sequence (P39748 whole entry, looked up): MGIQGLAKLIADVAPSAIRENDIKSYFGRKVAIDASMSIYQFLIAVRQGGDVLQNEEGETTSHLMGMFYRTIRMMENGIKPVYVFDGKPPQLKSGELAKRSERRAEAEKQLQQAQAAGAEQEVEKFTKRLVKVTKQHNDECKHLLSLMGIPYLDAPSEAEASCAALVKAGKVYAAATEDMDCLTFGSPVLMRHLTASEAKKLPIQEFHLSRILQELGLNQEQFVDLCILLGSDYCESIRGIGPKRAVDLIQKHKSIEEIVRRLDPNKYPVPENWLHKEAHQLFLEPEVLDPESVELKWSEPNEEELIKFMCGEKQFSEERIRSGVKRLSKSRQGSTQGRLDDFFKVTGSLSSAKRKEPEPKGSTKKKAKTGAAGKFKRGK
Method in brief: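 Enzyme reagent 10 nM; cpds pinned; 15 min RT preinc.; substrate 50 nM final; reads t=0 and 15 min; no-enzyme buffer wells as neg. control; normalized data, 4-parameter Hill fit.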

[12] = molecular target: M-phase phosphoprotein 8 (Homo sapiens) (UniProt Q99549); experiment: qHTS Validation Assay for Inhibitors for MPP8 Chromodomain Interactions with Methylated Histone Tails (AID 488949);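 also: AlphaScreen signal from MPP8 chromodomain bound to biotinylated H3K9me3 peptide; top concentration of the series differs between compounds; nearly all actives have a fitted effect of over 55% in size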
Method in brief: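 AlphaScreen read-out: streptavidin donor and nickel chelate acceptor beads (final 10 ug/mL), 30 min in the dark at RT. Complex of 50 nM MPP8 and 50 nM b-H3(1-18)K9me3 peptide had been exposed to compounds for 30 min beforehand.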

[13] = molecular target: Chromobox protein homolog 1 (Homo sapiens) (UniProt P83916); experiment: qHTS Validation Assay for Inhibitors of HP1-beta Chromodomain Interactions with Methylated Histone Tails (AID 488953);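 also: loss of AlphaScreen luminescence from HP1-beta binding biotinylated H3K9me3 peptide; series mostly up to about 110 µM; nearly all actives have a fitted effect of over 50% in size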
Chromobox protein homolog 1 (Homo sapiens), sequence (P83916 whole entry, looked up): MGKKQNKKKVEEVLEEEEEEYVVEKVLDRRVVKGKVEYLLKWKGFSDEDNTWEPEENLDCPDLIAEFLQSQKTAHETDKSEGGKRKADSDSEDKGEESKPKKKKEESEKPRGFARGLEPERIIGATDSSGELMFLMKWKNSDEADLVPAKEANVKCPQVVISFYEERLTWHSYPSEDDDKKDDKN
Method in brief: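 AlphaScreen proximity readout: streptavidin donor and Ni-chelate acceptor beads, 10 ug/mL final, 30 min dark, RT. Complex of 50 nM HP1-beta and 50 nM b-H3(1-18)K9me3 formed 30 min, then compound-treated 30 min; PBS pH 7.4/0.01% Tween-20.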

[14] = molecular target: Methanococcus maripaludis chaperonin (MmCpn) (UniProt Q6LX38); experiment: High-Throughput Screening for Modulators of Cytosolic Chaperonin Activity: MmCpn Primary Screen (AID 488978);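 also: 50 nM MmCpn enzyme hydrolysing 30 µM ATP at 37 °C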
Methanococcus maripaludis chaperonin (MmCpn), sequence (Q6LX38 1-543): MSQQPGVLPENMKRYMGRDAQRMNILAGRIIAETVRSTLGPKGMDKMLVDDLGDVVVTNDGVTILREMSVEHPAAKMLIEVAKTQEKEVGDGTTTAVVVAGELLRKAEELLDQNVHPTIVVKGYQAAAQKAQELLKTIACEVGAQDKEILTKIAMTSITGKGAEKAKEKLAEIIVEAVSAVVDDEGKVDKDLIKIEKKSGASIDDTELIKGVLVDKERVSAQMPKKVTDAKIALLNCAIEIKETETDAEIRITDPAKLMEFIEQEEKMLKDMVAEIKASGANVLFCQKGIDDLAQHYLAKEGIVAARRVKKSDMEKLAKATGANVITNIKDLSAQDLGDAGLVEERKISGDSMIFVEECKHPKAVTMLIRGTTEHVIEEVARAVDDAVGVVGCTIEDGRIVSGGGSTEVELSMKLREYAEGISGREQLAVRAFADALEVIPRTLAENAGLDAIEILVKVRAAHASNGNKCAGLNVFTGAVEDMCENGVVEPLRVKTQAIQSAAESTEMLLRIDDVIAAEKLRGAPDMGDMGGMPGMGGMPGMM
Method in brief: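 ADP formation read by HTRF Transcreener, 665/590 nm emission after 320 nm excitation. Enzyme: archaeal chaperonin at 50 nM final; substrate ATP 30 uM final; 10 min, 37C, after 5 min compound preincubation at RT.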

[15] = molecular target: Transient receptor potential cation channel subfamily V member 1 (Homo sapiens) (UniProt Q8NER1); experiment: HTS Assay for Compounds that Act as Enhancers of the Vanilloid Receptor 1 (AID 488979)
Transient receptor potential cation channel subfamily V member 1 (Homo sapiens), sequence (Q8NER1 whole entry, looked up): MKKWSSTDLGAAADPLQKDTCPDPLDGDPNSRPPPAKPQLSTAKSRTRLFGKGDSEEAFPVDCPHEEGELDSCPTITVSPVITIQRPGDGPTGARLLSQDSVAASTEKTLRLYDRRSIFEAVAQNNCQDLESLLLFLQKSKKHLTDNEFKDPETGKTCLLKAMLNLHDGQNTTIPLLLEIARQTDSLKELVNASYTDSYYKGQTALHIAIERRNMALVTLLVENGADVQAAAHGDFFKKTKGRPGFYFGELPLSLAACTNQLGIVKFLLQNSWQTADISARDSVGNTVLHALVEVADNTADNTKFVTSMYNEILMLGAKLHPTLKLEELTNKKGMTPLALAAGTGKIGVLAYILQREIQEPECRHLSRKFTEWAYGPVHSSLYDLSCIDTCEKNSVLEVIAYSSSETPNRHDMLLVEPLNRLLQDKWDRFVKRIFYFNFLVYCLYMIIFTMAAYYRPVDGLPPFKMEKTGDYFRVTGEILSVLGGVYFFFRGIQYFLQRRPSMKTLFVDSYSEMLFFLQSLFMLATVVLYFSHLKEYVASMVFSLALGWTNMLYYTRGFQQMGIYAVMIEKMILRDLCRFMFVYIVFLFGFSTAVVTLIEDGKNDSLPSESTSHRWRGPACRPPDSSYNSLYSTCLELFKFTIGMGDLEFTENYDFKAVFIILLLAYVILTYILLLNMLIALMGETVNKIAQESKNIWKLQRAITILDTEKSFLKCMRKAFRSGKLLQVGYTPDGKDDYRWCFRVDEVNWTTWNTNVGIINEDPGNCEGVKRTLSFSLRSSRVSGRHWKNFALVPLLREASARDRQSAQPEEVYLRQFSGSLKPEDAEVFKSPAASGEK
Method in brief: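 TRPV1 cells loaded with Fluo-8 calcium dye; compound added and Ca2+ signal (ex 480/em 520 nm) followed 3 min, then capsaicin at EC20 added and read 2 more min to detect enhancement.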

[16] = molecular target: D(1A) dopamine receptor (Homo sapiens) (UniProt P21728); experiment: HTS Assay for Allosteric Agonists of the Human D1 Dopamine Receptor: Primary Screen for Agonists (AID 488981)
D(1A) dopamine receptor (Homo sapiens), sequence (P21728 whole entry, looked up): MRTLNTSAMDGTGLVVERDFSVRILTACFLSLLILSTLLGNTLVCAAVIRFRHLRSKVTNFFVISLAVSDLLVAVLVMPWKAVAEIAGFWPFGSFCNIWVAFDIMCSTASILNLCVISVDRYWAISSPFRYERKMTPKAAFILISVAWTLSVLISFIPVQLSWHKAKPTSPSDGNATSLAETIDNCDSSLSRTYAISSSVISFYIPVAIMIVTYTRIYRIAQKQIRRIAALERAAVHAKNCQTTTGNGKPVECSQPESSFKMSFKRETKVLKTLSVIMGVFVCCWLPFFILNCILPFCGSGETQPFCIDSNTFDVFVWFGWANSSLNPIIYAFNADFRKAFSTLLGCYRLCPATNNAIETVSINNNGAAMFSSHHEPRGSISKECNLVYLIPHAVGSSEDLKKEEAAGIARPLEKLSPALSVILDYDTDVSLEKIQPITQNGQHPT
Method in brief: (§1)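 Tetracycline-induced HEK293 Trex D1 cells with forced coupling to calcium, loaded with no-wash calcium dye; kinetic fluorescence read 180 s after compound addition for agonism, then a further 180 s after an EC20 dopamine challenge for potentiation.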

[17] = molecular target: D(1A) dopamine receptor (Homo sapiens) (UniProt P21728); experiment: HTS Assay for Allosteric Agonists of the Human D1 Dopamine Receptor: Primary Screen for Potentiators (AID 488982)
Method in brief: as §1

[18] = molecular target: D(1A) dopamine receptor (Homo sapiens) (UniProt P21728); experiment: HTS Assay for Allosteric Agonists of the Human D1 Dopamine Receptor: Primary Screen for Antagonists (AID 488983);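 also: calcium flux response to an EC80 dopamine challenge measured with no-wash dye; nearly all actives have a fitted effect of over 65% in size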; also: potency is read from the fitted curve at half-maximal effect
Method in brief: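 Calcium flux readout, no-wash dye, inducible HEK293 T-REx D1 line (force-coupled). Compound added after 10 s baseline, 180 s kinetic read; then dopamine at EC80, further 180 s read.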

[19] = molecular target: Thyrotropin receptor (Homo sapiens) (UniProt P16473); experiment: qHTS Assay for Antagonists of the Thyroid Stimulating Hormone Receptor (AID 488980); also: series mostly up to about 58 µM
Method in brief: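 TSHR-HEK293 cells; 70 uM RO 20-1724 PDE inhibitor; compound + EC80 TSH (4 nM final); anti-cAMP cryptate antibody/cAMP-d2 in lysis buffer, 30 min RT; HTRF 665/620 nm read.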

[20] = molecular target: Thioredoxin reductase 1, cytoplasmic (Rattus norvegicus) (UniProt O89049); experiment: qHTS Assay for Inhibitors of Mammalian Selenoprotein Thioredoxin Reductase 1 (TrxR1) (AID 488773); conditions: Potency: inhibition;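 also: drop in NADPH fluorescence over an 8 min run after selenite addition; series mostly up to about 57 µM; nearly all actives have a fitted effect of over 40% in size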
Method in brief: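 Inhibition is scored from the loss of NADPH fluorescence between first and last reads of an 8-min kinetic run. Selenite (400 uM) was the substrate, added after 15 min compound preincubation at room temperature.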

SMILES | Potency [1] | outcome [2] | Potency [3] | outcome [4] | Potency [5] | outcome [6] | outcome [7] | Potency [8] | Potency [9] | outcome [10] | Potency [11] | Potency [12] | Potency [13] | outcome [14] | outcome [15] | Potency [16] | Potency [17] | Potency [18] | outcome [19] | Potency [20]
Cc1nc2ccccn2c(=O)c1CCN1CCC(C(=O)c2ccc(F)cc2)CC1 | inactive | inactive | inactive | inactive | inactive | inactive | inactive | inactive | inactive | inactive | inactive | inactive | inactive | inactive | inactive | inactive | inactive | 4.47 µM (active) | – | –
CCN1CCC[C@H]1CNC(=O)c1c(O)c(Cl)cc(Cl)c1OC | inactive | inactive | inactive | inactive | inactive | inactive | inactive | inactive | inactive | – | inactive | inactive | inactive | inactive | inactive | – | inactive | inactive | inactive | –
CC(N=C(NC#N)Nc1ccncc1)C(C)(C)C (stereo not given) | inactive | inactive | inactive | inactive | inactive | inactive | inactive | inactive | inactive | – | – | inactive | inactive | inactive | – | inactive | inactive | inactive | inactive | inactive
CC1=NS(=O)(=O)c2cc(Cl)ccc2N1 | inactive | inactive | inactive | inactive | inactive | inactive | inactive | inactive | inactive | – | inactive | inactive | inactive | inactive | – | inactive | – | inactive | inactive | inactive
Cc1ccc(Cl)c(Nc2ccccc2C(=O)O)c1Cl | 14.1 µM (active) | inactive | inactive | inactive | – | inactive | inactive | – | inactive | inactive | inactive | inactive | inactive | inactive | inactive | – | inactive | inactive | inactive | inactive
O=C(CCCN1CCC(O)(c2cccc(C(F)(F)F)c2)CC1)c1ccc(F)cc1 | inactive | inactive | inactive | inactive | inactive | inactive | – | – | 13.1 µM (active) | – | – | inactive | inactive | inactive | inactive | – | inactive | – | inactive | inactive
CCCCCN(CCCCC)C(=O)C(CCC(=O)O)NC(=O)c1ccc(Cl)c(Cl)c1 (stereo not given) | inactive | inactive | inactive | inactive | inactive | inactive | – | – | inactive | inactive | inactive | inactive | inactive | inactive | inactive | – | – | inactive | inactive | –
CCn1nc(C(=O)O)c(=O)c2cc3c(cc21)OCO3 | inactive | inactive | inactive | inactive | inactive | inactive | – | – | inactive | – | – | inactive | inactive | inactive | inactive | inactive | inactive | inactive | inactive | –
